Test results published in PubChem BioAssay (Tox21).
Results filed as inconclusive are left out. Active and inactive are the calls of the source. Unless noted, calls follow the shape of the full dose curve.

Assays:
[1] = Nuclear factor erythroid 2-related factor 2/antioxidant responsive element (Nrf2/ARE) small molecule agonists: qHTS cell viability counter screen in human keratinocytes (AID 1919968; active = well fitted curve in the direction sought with a large enough effect in the repeat runs; an effect the other way counts as inactive or inconclusive; also: nearly all actives have a fitted effect of over 55% in size)
Method in brief: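 Stably transfected HaCaT (KeratinoSens), 1,500/well. Test agents in DMSO were applied for 23 h, 37 C/5% CO2. CellTiter-Fluor was incubated 1 h before the fluorescence read.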

[2] = target: KiSS-1 receptor (Homo sapiens) (UniProt Q969F8); test: Human kisspeptin (KISS1R) small molecule agonists, calcium flux assay in KISS1R-HEK293 cells (AID 1920064; active = well fitted curve in the direction sought with a large enough effect in the repeat runs; an effect the other way counts as inactive or inconclusive)
Chain of KiSS-1 receptor (Homo sapiens) (Q969F8 whole entry, looked up): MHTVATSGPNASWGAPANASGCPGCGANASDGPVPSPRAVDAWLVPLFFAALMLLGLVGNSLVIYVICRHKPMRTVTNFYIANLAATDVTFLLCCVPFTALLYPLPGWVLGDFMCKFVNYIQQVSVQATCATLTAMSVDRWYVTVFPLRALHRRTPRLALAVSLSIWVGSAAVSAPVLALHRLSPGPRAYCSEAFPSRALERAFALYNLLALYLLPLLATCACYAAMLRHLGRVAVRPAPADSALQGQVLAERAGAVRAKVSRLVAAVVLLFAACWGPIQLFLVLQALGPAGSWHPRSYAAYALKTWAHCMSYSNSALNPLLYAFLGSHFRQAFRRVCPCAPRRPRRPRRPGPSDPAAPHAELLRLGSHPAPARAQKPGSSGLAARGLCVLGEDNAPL
Method in brief: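 After overnight (18 h) culture at 37 C/5% CO2, human KISS1R-HEK293 cells received calcium dye for 1 h, then test compound; emission at 540 nm (excitation 480 nm) was tracked for 3 min.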

[3] = G protein-coupled receptor (GPCR) small molecule agonists, calcium flux assay: HEK293 wild type cell line counter screen (AID 1920065)
Method in brief: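 Following 18 h incubation at 37 C/5% CO2, plates got calcium dye for 1 h; compounds, ATP or DMSO were then pinned in and fluorescence followed kinetically (480/540 nm).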

[4] = p53 small molecule agonists, cell-based qHTS assay with human liver microsomes (AID 1963577);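 also: p53 response element beta-lactamase reporter cells with liver microsomes plus NADPH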
Method in brief: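 Metabolically competent format: test substances, human liver microsomes and NADPH (both 0.5 mg/mL final) incubated with p53RE-bla cells 16 h at 37 C. Beta-lactamase reporter signal then quantified by fluorescence.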

[5] = p53 small molecule agonists, cell-based qHTS assay with rat liver microsomes (AID 1963578)
Method in brief: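 Each plate received p53RE-bla cells, then compound, then rat liver microsomes and NADPH (both 0.5 mg/mL final). Plates were held 16 h at 37 C, and beta-lactamase activity was detected with LiveBLAzer over 2 h.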

[6] = p53 small molecule agonists, cell-based qHTS assay with human liver microsomes: qHTS cell viability counter screen (AID 1963579); also: nearly all actives have a fitted effect of over 45% in size
Method in brief: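 Tox21 library compounds, delivered from DMSO stocks, were tested on p53RE-bla cells together with 0.5 mg/mL human liver microsomes and 0.5 mg/mL NADPH (final) over 16 h at 37 C; CellTiter-Glo luminescence served as the cytotoxicity measure.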

[7] = p53 small molecule agonists, cell-based qHTS assay with rat liver microsomes: qHTS cell viability counter screen (AID 1963580); also: nearly all actives have a fitted effect of over 45% in size
Method in brief: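 Cytotoxicity counter screen: intracellular ATP measured by CellTiter-Glo luminescence in the same wells as the beta-lactamase reporter read, on HCT-116 p53RE-bla cells exposed 16 h at 37 C to compounds with rat liver microsomes and NADPH, each 0.5 mg/mL final.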

[8] = p53 small molecule agonists, cell-based qHTS assay: qHTS cell viability counter screen (AID 1963581); also: nearly all actives have a fitted effect of over 45% in size
Method in brief: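 qHTS counter screen: 16 h compound exposure at 37 C of p53RE-bla HCT-116 cells (4,000 per well, seeded 5 h prior), cell viability by ATP luminescence.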

[9] = p53 small molecule agonists, cell-based qHTS assay (AID 1963582; active = well fitted activation curve with a large enough effect in the signal ratio in the repeat runs, not every such curve was filed as active; the % refers to the signal ratio)
Method in brief: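 Measured: fluorescence from cleaved LiveBLAzer substrate. System: p53RE-bla cells, 16 h compound treatment at 37 C, 2 h substrate step at room temperature.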

[10] = target: 5-hydroxytryptamine receptor 2A (Homo sapiens) (UniProt P28223); test: 5-hydroxytryptamine receptor 2A (HTR2A) small molecule antagonists, cell-based qHTS assay (AID 1963586); also: nearly all actives have a fitted effect of over 45% in size
Chain of 5-hydroxytryptamine receptor 2A (Homo sapiens) (P28223 whole entry, looked up): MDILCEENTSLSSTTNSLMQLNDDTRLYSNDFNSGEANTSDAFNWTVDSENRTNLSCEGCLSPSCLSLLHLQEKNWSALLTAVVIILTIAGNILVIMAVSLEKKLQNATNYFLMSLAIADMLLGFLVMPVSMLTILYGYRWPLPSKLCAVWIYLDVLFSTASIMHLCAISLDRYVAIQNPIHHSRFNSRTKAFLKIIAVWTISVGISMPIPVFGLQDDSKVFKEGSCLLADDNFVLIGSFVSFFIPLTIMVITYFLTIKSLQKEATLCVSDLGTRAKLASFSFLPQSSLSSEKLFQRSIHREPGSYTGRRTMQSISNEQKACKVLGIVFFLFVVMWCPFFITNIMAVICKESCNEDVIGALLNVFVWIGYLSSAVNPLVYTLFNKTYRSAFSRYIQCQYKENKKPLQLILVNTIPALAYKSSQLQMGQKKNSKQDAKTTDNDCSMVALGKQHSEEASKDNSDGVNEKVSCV
Method in brief: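 CHO cells stably expressing human HTR2A were plated for 18 h at 37 C, then loaded with calcium dye for 1 h. Compounds were preincubated 5 min at room temperature before DOI (4 nM solution) was added. Kinetic fluorescence was read for 3 min.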

[11] = target: 5-hydroxytryptamine receptor 2A (Homo sapiens) (UniProt P28223); test: 5-hydroxytryptamine receptor 2A (HTR2A) small molecule agonists, cell-based qHTS assay (AID 1963587); also: nearly all actives have a fitted effect of over 30% in size
Method in brief: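 CHO cells stably expressing human HTR2A, plated 18 h, loaded with calcium dye 1 h at 37 C. Agonist mode: compounds added and intracellular calcium fluorescence recorded kinetically for 2 min at 1 sec intervals.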

[12] = target: Muscarinic acetylcholine receptor M1 (Homo sapiens) (UniProt P11229); test: Cholinergic receptor muscarinic 1 (CHRM1) small molecule antagonists, cell-based qHTS assay (AID 1963588); also: nearly all actives have a fitted effect of over 40% in size
Chain of Muscarinic acetylcholine receptor M1 (Homo sapiens) (P11229 whole entry, looked up): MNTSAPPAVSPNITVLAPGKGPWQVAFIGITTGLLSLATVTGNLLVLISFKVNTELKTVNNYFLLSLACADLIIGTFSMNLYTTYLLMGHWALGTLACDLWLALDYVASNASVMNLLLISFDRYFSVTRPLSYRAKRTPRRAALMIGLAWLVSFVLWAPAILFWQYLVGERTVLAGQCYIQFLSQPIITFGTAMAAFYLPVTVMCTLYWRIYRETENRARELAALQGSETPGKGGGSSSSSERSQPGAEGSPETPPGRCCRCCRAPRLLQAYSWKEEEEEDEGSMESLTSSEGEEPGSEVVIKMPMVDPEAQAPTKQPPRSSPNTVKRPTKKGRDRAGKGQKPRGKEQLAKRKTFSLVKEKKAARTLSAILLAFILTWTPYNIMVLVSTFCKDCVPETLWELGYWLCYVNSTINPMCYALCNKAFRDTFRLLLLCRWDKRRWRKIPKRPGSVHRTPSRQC
Method in brief: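 Compounds were tested at 15 concentrations in three independent runs. Dye-loaded CHRM1-CHO cells were exposed 5 min at room temperature before stimulation by acetylcholine added at 50nM. Intracellular calcium was read kinetically on FDSS for 3 min.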

[13] = target: Muscarinic acetylcholine receptor M1 (Homo sapiens) (UniProt P11229); test: Cholinergic receptor muscarinic 1 (CHRM1) small molecule agonists, cell-based qHTS assay (AID 1963589); also: nearly all actives have a fitted effect of over 35% in size
Method in brief: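 Kinetic fluorescence (1 s intervals) of calcium-sensitive dye in human M1 CHO cells after compound addition; cells pre-incubated 18 h at 37 C/5% CO2 and dye-loaded 1 h.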

[14] = cAMP Responsive Elements (CRE) small molecule agonists, cell-based qHTS assay (AID 1963590)
Method in brief: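 Test agents in DMSO were incubated 3 h at 37 C/5% CO2 with CRE-bla HEK 293T cells seeded 18 h earlier; LiveBLAzer B/G FRET substrate was added and read after 2 h at room temperature.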

[15] = cAMP Responsive Elements (CRE) small molecule antagonists, cell-based qHTS assay (AID 1963591; active = well fitted inhibition curve with a large enough effect in the signal ratio in the repeat runs, not every such curve was filed as active; the % refers to the signal ratio)
Method in brief: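 Reporter line CRE-bla HEK 293T in dialyzed-FBS DMEM; cells preincubated 18 h, treated 3 h with compound plus NKH477 (0.25 uM final); LiveBLAzer FRET, 2 h RT.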

[16] = target: Beta-2 adrenergic receptor (Homo sapiens) (UniProt P07550); test: Adrenergic beta2 receptor (ADRB2) small molecule antagonists, cell-based qHTS assay (AID 1963592); also: series mostly up to about 92 µM; nearly all actives have a fitted effect of over 50% in size
Chain of Beta-2 adrenergic receptor (Homo sapiens) (P07550 whole entry, looked up): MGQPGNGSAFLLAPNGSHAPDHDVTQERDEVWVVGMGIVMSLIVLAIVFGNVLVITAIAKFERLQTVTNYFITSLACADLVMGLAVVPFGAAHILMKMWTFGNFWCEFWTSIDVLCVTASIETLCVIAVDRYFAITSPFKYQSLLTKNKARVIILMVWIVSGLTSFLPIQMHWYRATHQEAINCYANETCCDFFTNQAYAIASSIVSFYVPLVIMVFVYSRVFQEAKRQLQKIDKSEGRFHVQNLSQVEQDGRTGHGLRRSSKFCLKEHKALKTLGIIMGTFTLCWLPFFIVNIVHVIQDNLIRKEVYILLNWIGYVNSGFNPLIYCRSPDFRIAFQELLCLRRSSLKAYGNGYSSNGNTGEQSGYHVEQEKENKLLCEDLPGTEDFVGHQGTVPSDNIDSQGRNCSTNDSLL
Method in brief: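 Assay format: CHO-ADRB2 cells, 18-20hr seeding at 37C/5% CO2, then compound plus 1nM isoproterenol agonist mix for 0.5hr RT. Homogeneous time-resolved fluorescence cAMP detection after 1hr, expressed as 665/615 nm ratio.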

[17] = target: D(2) dopamine receptor (Homo sapiens) (UniProt P14416); test: Dopamine D2 receptor (DRD2) small molecule agonists, cell-based qHTS assay (AID 1963594); also: nearly all actives have a fitted effect of over 35% in size
Chain of D(2) dopamine receptor (Homo sapiens) (P14416 whole entry, looked up): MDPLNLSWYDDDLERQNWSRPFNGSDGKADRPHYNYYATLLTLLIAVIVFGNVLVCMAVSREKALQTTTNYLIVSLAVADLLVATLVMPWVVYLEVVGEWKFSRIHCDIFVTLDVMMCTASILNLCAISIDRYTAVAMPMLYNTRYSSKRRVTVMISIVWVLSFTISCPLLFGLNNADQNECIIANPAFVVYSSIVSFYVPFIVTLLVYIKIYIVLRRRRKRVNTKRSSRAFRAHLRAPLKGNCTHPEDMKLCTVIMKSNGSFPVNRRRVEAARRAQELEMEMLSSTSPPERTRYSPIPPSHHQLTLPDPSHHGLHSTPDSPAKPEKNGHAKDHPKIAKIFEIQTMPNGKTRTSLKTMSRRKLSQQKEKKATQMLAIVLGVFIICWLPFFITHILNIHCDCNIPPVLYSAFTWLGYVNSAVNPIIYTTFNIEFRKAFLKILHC
Method in brief: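 HEK293 cells stably expressing human DRD2, pre-treated with PDE inhibitor Ro20-1724 (0.1 mM final) and compound 10 min at room temperature, then stimulated with NKH477 (200nM […]) for 30 min. cAMP read by HTRF (665/620 nm).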

[18] = target: D(2) dopamine receptor (Homo sapiens) (UniProt P14416); test: Dopamine D2 receptor (DRD2) small molecule antagonists, cell-based qHTS assay (AID 1963595; active = well fitted inhibition curve with a large enough effect in the signal ratio in the repeat runs, with a control signal flat; the % refers to the signal ratio)
Method in brief: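 HEK293 cells stably expressing DRD2 were preincubated with 0.1 mM Ro20-1724, then with compound for 10 min at room temperature. Cells were stimulated with 200 nM NKH477 plus 12 nM quinpirole for 30 min, and cAMP was read by HTRF.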

[19] = target: Beta-2 adrenergic receptor (Homo sapiens) (UniProt P07550); test: Adrenergic beta2 receptor (ADRB2) small molecule agonists, cell-based qHTS assay (AID 1963593);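 also: CHO cells stably overexpressing human ADRB2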
Method in brief: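 CHO cells stably over-expressing ADRB2 were plated overnight at 37C, then dosed with compounds plus a stimulation mix containing 100uM IBMX and 25uM Ro-20-1724 for 0.5hr at room temperature. cAMP was measured by HTRF competition, 1hr.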

Measured: Potency

CCC(CO)CO
not listed: [19]
inactive: all other assays above

CC/C=C/CCO
not listed: [11]
inactive: all other assays above

Nc1cc(C(Cl)=C(Cl)Cl)c(S(N)(=O)=O)cc1S(N)(=O)=O
not listed: [19]
inactive: all other assays above

O
not listed: [10] | [11] | [12] | [13]
inactive: all other assays above

CC(=O)S[C@H](C(=O)N[C@H]1Cc2ccccc2[C@H]2CCC[C@@H](C(=O)O)N2C1=O)C(C)C
not listed: [17]
inactive: all other assays above

Cc1ccc(C(=O)O)cc1
not listed: [10] | [15] | [19]
inactive: all other assays above

NC(=O)c1cccc([N+](=O)[O-])c1
not listed: [9] | [19]
inactive: all other assays above

NC(=O)c1ncn([C@@H]2O[C@H](CO)[C@@H](O)[C@H]2O)c1O
not listed: [12] | [13] | [14]
inactive: all other assays above
